Experimental data from PubChem BioAssay (NCATS).
Inconclusive results are not listed. A call without a number means that no potency is given here. The source made the active and inactive calls. The call rests on the fitted dose curve; in most records, active means well fitted cell-killing curve with a large enough effect; inconclusive means small, poorly fitted or top-dose-only effect; inactive means no such curve, though single readings can be large or run the other way. Non-standard residues stand in square brackets, D forms with d. Residues, ends and D or L forms follow the SMILES beside them. *: point of attachment. Nva = CCC[C@H](N)C(=O)O; Cbz = O=C(OCc1ccccc1)*
Potency means the concentration at half of the fitted maximal effect.

Experiment: qHTS of pediatric cancer cell lines to identify multiple opportunities for drug repurposing: Primary screen for OHS-50 cells (AID 1347103); further: nearly all actives have a fitted effect of over 40% in size
Conditions: OHS-50 osteosarcoma viability, CellTiter-Glo luminescence, 48 h; series mostly up to 57.3 µM
Description: Drug repurposing or repositioning has been offered as a strategy for drug development in oncology programs. This approach has special potential for childhood cancers and other rare or orphan diseases, where the expected return on new drug development has been a disincentive to pharmaceuticals.
In this project we exploit the poly-pharmacology of drugs to discover new indications via phenotypic screening of a panel of 19 well-characterized cell lines derived from solid tumors seen in children and adolescents. The goal is to identify approved drugs with previously unrecognized anticancer properties that has the potential to reveal new mechanisms and biological processes involved in carcinogenesis or drug resistance. We employed a titration-based paradigm (quantitative high-throughput screening or qHTS), where all compounds were tested at multiple concentrations for their effect on cell viability. Concentration-response curves (CRCs) were derived directly from the primary screen, and both potency and efficacy values were used to identify compounds with robust bioactivity profiles. We screened the NIH Chemical Genomics Center (NCGC) Pharmaceutical Collection (NPC) and Mechanism Interrogation Plate (MIPE) small molecule collections of approved and investigational compounds against these cell lines; and measured metabolically active cells after 48 hours of compound treatment as a proxy for cell viability.
Assay Submitter: Nathalia J. Martinez, National Center for Advancing Translational Sciences, National Institutes of Health, Rockville, MD, USA; email: natalia.martinez@nih.gov
[1] Shen, M et al. Quantitative high-throughput phenotypic screening of pediatric cancer cell lines identifies multiple opportunities for drug repurposing. Oncotarget 2017 Dec 19;9(4):4758-4772. PMID 29435139.
The cells were obtained from University of North Carolina (UNC), Pediatric Preclinical Testing Program (PPT), and Coriell Institute (CI).
qHTS cell viability assay:
Cells were assayed in growth media at a density of 500-1,000 cells/well. Five microliters of cells were dispensed into 1,536-well, white, solid-bottom, TC-treated plates (Greiner Bio One) using a multidrop dispenser and incubated at 37 degrees C, 5% CO2, under a humidified atmosphere for 5 hours. Twenty-three nanoliters of compounds and controls (neutral control DMSO or positive control bortezomib at final concentration of 2.3 µM) were subsequently transferred by Kalypsys pintool. For primary screens, the MIPE collection was tested at 11-point dilutions (final concentrations range from 0.78 nM to 46 µM) and the NPC collection at 8-point dilutions (final concentrations range from 0.59 nM to 46 µM). Compounds tested in follow-up screens were assayed at 11-point dilutions. Cells were incubated for 48 hours, followed by addition of 3 µL of CellTiter-Glo (Promega). After a 15 min incubation at room temperature, samples were analyzed for luminescence intensity using a ViewLux High-throughput CCD imager equipped with clear filters.
With `CN(N=O)C(=O)N[C@H]1C(O)OC(CO)[C@@H](O)[C@H]1O` (stereo not given in full) the Potency was “inactive”. For `NC(=O)c1cccc(-c2cccc(OC(=O)NC3CCCCC3)c2)c1`, the Potency was “inactive”. With `COC1=C(OC)C(=O)C(CC=C(C)CCC=C(C)CCC=C(C)CCC=C(C)CCC=C(C)CCC=C(C)CCC=C(C)CCC=C(C)CCC=C(C)CCC=C(C)C)=C(C)C1=O` the Potency was “inactive”. For `Cn1cnc2c(F)c(Nc3ccc(Br)cc3F)c(C(=O)NOCCO)cc21`, the Potency was “inactive”. With `CC(=O)N[C@H]1[C@@H]([C@H](O)[C@H](O)CO)OC(C(=O)O)=C[C@@H]1N=C(N)N` the Potency was “inactive”. For `CN(CC(=O)N(Cc1ccc(C2CCCCC2)cc1)c1ccc(C(=O)O)c(O)c1)S(=O)(=O)c1c(F)c(F)c(F)c(F)c1F`, the Potency was 21700 nM (active). With `CC(C)(C)[N+]([O-])=Cc1ccc(S(=O)(=O)O)cc1S(=O)(=O)O` the Potency was “inactive”. With `N#CC(=C(O)c1ccc(Cl)cc1Cl)c1nc2cc(Cl)ccc2c(=O)[nH]1` the Potency was “inactive”. In the case of `C[C@H](NCc1ccc2c(c1)nc(NC(=O)c1ccc(-c3cn[nH]c3)s1)n2CCc1ccccc1)C(C)(C)C`, the Potency is reported as 1090 nM (active). For `CN[C@@H]1C[C@H]2O[C@@](C)([C@H]1OC)n1c3ccccc3c3c4c(c5c6ccccc6n2c5c31)C(=O)N[C@H]4O`, the Potency was 217 nM (active). For `CN(C)CC[C@H](c1ccc(Cl)cc1)c1ccccn1`, the Potency was “inactive”. For `COC(=O)C1C2CC3c4[nH]c5cc(OC)ccc5c4CCN3CC2CC(OC(=O)c2cc(OC)c(OC)c(OC)c2)C1OC` (stereo not given), the Potency was 27300 nM (active). In the case of `CC(=O)N[C@@H]1[C@H](O[C@@H]2c3ccc(c(Cl)c3)Oc3cc4cc(c3O[C@H]3O[C@H](CO)[C@@H](O)[C@H](O)[C@H]3NC(=O)CCCCCCCC(C)C)Oc3ccc(cc3Cl)C[C@H]3NC(=O)[C@H](N)c5ccc(O)c(c5)Oc5cc(O)cc(c5)[C@H](NC3=O)C(=O)N[C@H]4C(=O)N[C@H]3C(=O)N[C@@H]2C(=O)N[C@@H](C(=O)O)c2cc(O)cc(O[C@H]4O[C@H](CO)[C@@H](O)[C@H](O)[C@H]4O)c2-c2cc3ccc2O)O[C@H](CO)[C@@H](O)[C@@H]1O`, the Potency is reported as “inactive”. In the case of `C=C(C)[C@@H]1CC[C@]2(C)CC[C@]3(C)[C@H](CC[C@@H]4[C@@]5(C)CC[C@H](O)C(C)(C)[C@H]5CC[C@]43C)[C@@H]12`, the Potency is reported as “inactive”. In the case of `OCC(O)C(O)C(O)CO` (stereo not given), the Potency is reported as “inactive”. With `Cc1cc(O)c2c(c1)C(=O)c1cccc(O)c1C2=O` the Potency was “inactive”. For `COC(=O)[C@H](CCCN=C(N)N)NS(=O)(=O)c1ccc(C)cc1`, the Potency was “inactive”. For `CN[C@H]1[C@@H](O)[C@@H]2O[C@@H]3O[C@H](C)CC(=O)[C@]3(O)O[C@@H]2[C@@H](NC)[C@H]1O`, the Potency was 432 nM (active). With `NC(=O)Nc1cc(-c2ccc(CN3CCOCC3)cc2)sc1C(N)=O` the Potency was 217 nM (active). For `COc1cc(C=CC(=O)CC(=O)C=Cc2ccc(O)c(OC)c2)ccc1O`, the Potency was 39500 nM (active). For `CCC[C@@H](C=O)NC(=O)[C@H](CC(C)C)NC(=O)[C@H](CC(C)C)NC(=O)OCc1ccccc1` (Cbz-Leu-Leu-[Nva]-aldehyde), the Potency was 1530 nM (active). For `C=Cc1c(C)c2cc3nc(cc4[nH]c(cc5nc(cc1[nH]2)C(C)=C5CCC(=O)O)c(CCC(=O)OC)c4C)[C@@]1(C)C3=CC=C(C(=O)OC)[C@H]1C(=O)OC`, the Potency was 769 nM (active). In the case of `COc1ccc2c(c1OC)C(=O)OC2[C@H]1c2c(cc3c(c2OC)OCO3)CCN1C` (stereo not given in full), the Potency is reported as 137 nM (active). In the case of `COc1cc(C)c(Sc2cnc(NC(=O)c3ccc(CNC(C)C(C)(C)C)cc3)s2)cc1C(=O)N1CCN(C(C)=O)CC1` (stereo not given), the Potency is reported as 4850 nM (active). For `O=C1NC(O)CCN1[C@@H]1O[C@H](CO)[C@H](O)[C@H]1O` (stereo not given in full), the Potency was “inactive”. With `Cn1cc(-c2cnn3c(N)c(Br)c([C@H]4CCCNC4)nc23)cn1` the Potency was 385 nM (active). For `C=CC(=O)Nc1ccc2ncnc(Nc3ccc(OCc4cccc(F)c4)c(Cl)c3)c2c1`, the Potency was 4.3 nM (active). In the case of `CCOc1cc2ncc(C#N)c(Nc3ccc(OCc4ccccn4)c(Cl)c3)c2cc1NC(=O)C=CCN(C)C`, the Potency is reported as 863 nM (active). With `COc1cc(C(=O)NC2CCN(C)CC2)ccc1Nc1ncc2c(n1)N(C1CCCC1)CCC(=O)N2C(C)C` the Potency was 3430 nM (active). In the case of `COc1cc2c(cc1OC)[C@@H]1C(=O)c3ccc4c(c3O[C@@H]1CO2)C=CC(C)(C)O4`, the Potency is reported as 172 nM (active). In the case of `CCNC(=O)c1cc2c(-c3cc(OCCN4CCCC4)c(Cl)cc3Cl)nc(N)nc2s1`, the Potency is reported as 3850 nM (active). With `COc1cc(OC)c(C=CS(=O)(=O)Cc2ccc(OC)c(NCC(=O)O)c2)c(OC)c1` the Potency was 172 nM (active). With `CCN(C(=O)c1c(O)c2c(Cl)cccc2n(C)c1=O)c1ccccc1` the Potency was “inactive”. For `CN1[C@H]2CC(OC(=O)[C@@H](CO)c3ccccc3)C[C@H]1[C@H]1O[C@H]12` (stereo not given in full), the Potency was “inactive”. For `O=C1CSC(=O)N1C(CCc1ccncc1)COc1ccc(-c2cccc([N+](=O)[O-])c2)cc1` (stereo not given), the Potency was 4850 nM (active). With `O=C(C[C@@H]1CC=CCCC(=O)O[C@H](c2ccccc2)CNC1=O)NCc1ccc(Cl)cc1` the Potency was “inactive”. For `Cn1cc(-c2ccc3ncc(Cc4ccc5ncccc5c4)n3n2)cn1`, the Potency was “inactive”. For `C[C@@H]1C(=O)O[C@H]2CC34[C@H]5C[C@@H](C(C)(C)C)C36[C@H](OC(=O)[C@@H]6O)O[C@@]4(C(=O)O5)[C@]21O` (stereo not given in full), the Potency was “inactive”. For `COC(=O)[C@@H]1CC2=CC(=O)CC[C@]2(C)[C@@]23O[C@@H]2C[C@@]2(C)[C@H](CC[C@@]24CCC(=O)O4)[C@@H]13`, the Potency was “inactive”. With `Cn1cc(CNCC2CCN(c3ncc(C(=O)NO)cn3)CC2)c2ccccc21` the Potency was 86.3 nM (active).
